From PubChem BioAssay (NCI)
This is part of a sample that, as a whole, favours compounds with a hit. Of some 83,000 tested, about 20% had one in any assay.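 Step 1: grow cells in 96-well plates. Step 2: add test compound at a single concentration. Step 3: incubate 48 h. Step 4: record percent growth.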 Activity calls are given as the source filed them. Rule for the calls: active = growth percent below 10; inactive = the rest.

The molecules below were run on HL-60(TB) leukemia (assay: NCI-60 one-dose screen, 48 h (100 = growth as untreated, 0 = no growth, -100 = all killed)). Conditions: 10 µM unless noted.
In the case of `N#Cc1c(-c2ccccc2Cl)cc(-c2ccc3ccccc3c2)[nH]c1=O`, the growth is reported as 71.9% (inactive).
With `COc1ccc(Cc2nn(CC(=O)N/N=C/c3ccc(Br)cc3)c(=O)c3c(C)noc23)cc1` the growth was 91.2% (inactive).
For `CCOc1ccc(/C=N/NC(=O)Cn2nc(Cc3ccc([N+](=O)[O-])cc3)c3onc(C)c3c2=O)cc1`, the growth was 81.5% (inactive).
For `CCCCc1c(Nn2cnnn2)no[n+]1[O-]`, the growth was 37.9% (inactive).
For `COc1ccc(C(=O)COc2ccc(NC(=O)Nc3ccccc3)cc2)cc1`, the growth was 91.6% (inactive).
`COc1ccc(/C=C/C(=O)c2ccc(S(=O)(=O)NCCNc3nc(Nc4ccc(F)cc4)nc(N(C)C)n3)cc2)cc1` was tested, and the growth was 17.2% (inactive).
In the case of `C/C(=N\Nc1ccc(C(=O)O)cc1)c1cnn(-c2cc(=O)[nH]c3ccc(C)cc23)c1C`, the growth is reported as 101% (inactive).
With `Nc1nnc(-c2c[nH]c3ccc(F)cc23)c(-c2c[nH]c3ncccc23)n1` the growth was 63.3% (inactive).
For `COc1ccc2[nH]cc(-c3cc(N)n4nc(-c5cn(C)c6ccccc56)cc4n3)c2c1`, the growth was -40.7% (active).
In the case of `COc1cc(NC(=O)c2cccc(C3CCc4c(cc(OC)c(OC)c4OC)O3)c2)cc(OC)c1OC` (stereo not given), the growth is reported as 4.25% (active).
For `COc1cccc(COc2ccc(NC(=O)Nc3ccc(Cl)c(C(F)(F)F)c3)cc2)c1`, the growth was 17.8% (inactive).
`Cc1ccc(-c2ccc(SCC(=O)Nc3ccc(Cl)c(C(F)(F)F)c3)nn2)cc1` was tested, and the growth was -22.3% (active).
`COc1ccccc1C(=O)NNC(=O)CSc1nc2c(c(=O)[nH]1)CCCC2` was tested, and the growth was 100% (inactive).
With `COc1ccc2c(c1)N=C(C(=O)O)/C2=C/c1sc(Nc2ccc(O)cc2)nc1O` the growth was 85.8% (inactive).
For `CC[C@]12C=CCN3CC[C@@]4(c5ccc(OC)cc5N(C)[C@H]4[C@@](O)(C(=O)OC)[C@@H]1OC(=O)CCCC[P+](c1ccc(F)cc1)(c1ccc(F)cc1)c1ccc(F)cc1)[C@@H]32`, the growth was -32.2% (active).
For `CSc1ccc(NC(=O)c2ccc3nnn(/C(C#N)=C/c4ccccn4)c3c2)cc1`, the growth was 2.93% (active).
For `N/N=C(\N)c1c(N)nc(=S)[nH]c1-c1ccc(Cl)cc1Cl`, the growth was 89.1% (inactive).
With `O=C1CC(c2ccc(I)cc2)OC2C=Cc3ccccc3C12` (stereo not given) the growth was 89% (inactive).
In the case of `Nc1nnc(-c2c[nH]c3ccc(Br)cc23)c(-c2c[nH]c3ncc(Br)cc23)n1`, the growth is reported as 23.1% (inactive).
In the case of `Cn1cc(-c2nc(N)nnc2-c2c[nH]c3ccccc23)c2cc(Br)cnc21`, the growth is reported as 4.17% (active).
With `FC(F)(F)CN1CCN(CCn2c(C(F)(F)F)cc3c(Cl)ncnc32)CC1` the growth was -65.2% (active).
`NC(=O)c1ccc(-c2ccc3ncnc(N4CCc5cc(F)c(Cl)cc54)c3c2)cn1` was tested, and the growth was 64.9% (inactive).
In the case of `Clc1ccc2c(NCCNC34CC5CC(CC(C5)C3)C4)ccnc2c1`, the growth is reported as -53.1% (active).
For `CCN1C(=O)/C(=N\N=C(/C)c2ccc3c(c2)Nc2ccccc2S3)c2cc(Cl)ccc21`, the growth was 75.2% (inactive).
With `C/C(=C\c1ccc(O)cc1O)c1ccc2ccc(O)cc2[o+]1` the growth was 63.2% (inactive).
In the case of `COc1cc(C2CC(c3ccccc3)=Nc3c(N)nc(N)nc3N2)ccc1Oc1nc(Nc2ccc(F)cc2)nc(N(C)C)n1` (stereo not given), the growth is reported as 26.1% (inactive).
In the case of `Clc1ccc(-c2nc3ccc(-c4nnc(SCc5ccccc5)o4)cc3[nH]2)cc1`, the growth is reported as 51.8% (inactive).
`CS(=O)(=O)Nc1cc(-c2ccc3ncnc(N4CCc5cc(F)c(Cl)cc54)c3c2)cnc1Cl` was tested, and the growth was 14.3% (inactive).
With `Cc1cc(=O)oc2cc(OCCCCOc3ccc(/C=C/C(=O)Nc4ccccc4N)cc3)ccc12` the growth was 0.47% (active).
For `CC1[C@H]2[C@H](C[C@H]3[C@@H]4CC=C5c6sc(Nc7ccccc7F)nc6CC[C@]5(C)[C@H]4CC[C@@]32C)O[C@]12CC[C@@H](C)CO2` (stereo not given in full), the growth was -41.9% (active).
With `Cc1ccc(CSc2nc(Cl)c(C#N)c(-c3ccc(F)cc3)n2)cc1` the growth was 42% (inactive).
`O=C(Nc1nc2ccccc2s1)Nc1ccccc1Cl` was tested, and the growth was 97.4% (inactive).
`Cn1cc(-c2cc(N)n3nc(-c4cn(C)c5ccc(Cl)cc45)cc3n2)c2ccccc21` was tested, and the growth was 92.5% (inactive).
In the case of `O=c1cc(-c2ccccc2)oc2cc(OCCCNCc3ccccc3)cc(O)c12`, the growth is reported as -46.3% (active).
With `Nc1nc(Nc2ccc(Cl)cc2)nn1Cc1cccc(Br)c1` the growth was 34.5% (inactive).
With `N#Cc1c(Cl)nc(SCc2ccc(F)cc2)nc1-c1ccc(F)cc1` the growth was 50.2% (inactive).
With `COc1ccc2[nH]c(O)c(N=Nc3nc(-c4ccc(Cl)cc4)cs3)c2c1` the growth was 58% (inactive).
`S=C(Nc1ccc(OCc2nc3ccc(Cl)cc3[nH]2)cc1)NC1CCCCC1` was tested, and the growth was -37.1% (active).
In the case of `COc1ccc2[nH]c(O)c(N=NC(=O)COc3ccc(NC(=O)Nc4ccccc4)cc3)c2c1`, the growth is reported as 96% (inactive).
With `Cc1ccc2nc3c(nc2c1)c1cc(I)ccc1n3CCN(C)C` the growth was 13.7% (inactive).
